This passage reports growth results from PubChem BioAssay (NCI).

Compounds without any hit were thinned out: in the full panel of roughly 83,000, 20% have a hit.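 The test compound was applied at a single concentration to cells in 96-well plates for 48 hours, and percent growth was recorded.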 A number with no mark means an inactive call. Active and inactive are the calls of the source. The calls were made as follows: active = growth percent below 10; inactive = the rest.

Among the test systems are 786-0 renal; MALME-3M melanoma; MDA-MB-231 breast; SF-268 CNS; SF-295 CNS; UACC-257 melanoma; UACC-62 melanoma; SK-MEL-2 melanoma; EKVX NSCLC; SN12C renal; UO-31 renal; TK-10 renal; CAKI-1 renal; A498 renal; OVCAR-8 ovarian; OVCAR-5 ovarian; IGROV1 ovarian; OVCAR-3 ovarian; HS 578T breast; NCI/ADR-RES ovarian.
What all share (experiment): NCI-60 one-dose screen, 48 h (100 = growth as untreated, 0 = no growth, -100 = all killed)
Conditions in all cases: 10 µM

In the case of `O=C1S/C(=C\c2ccc([N+](=O)[O-])cc2)C(=O)N1CCN1CCCCC1`, the growth with 786-0 renal is 105%; with MALME-3M melanoma it was 118%; with MDA-MB-231 breast, 102%; in the assay with SF-268 CNS it was 112%; in the assay on SF-295 CNS, 111%; in the assay with UACC-257 melanoma, 112%. Also, the growth was 99.6% in the assay on UACC-62 melanoma; 111% in the assay on SK-MEL-2 melanoma; 104% in the assay on EKVX NSCLC; 98.5% in the assay on SN12C renal; 102% with UO-31 renal; 106% in the assay with TK-10 renal. For the same compound, the growth in the assay with CAKI-1 renal was 102%; in the assay with A498 renal it was 126%; in the assay with OVCAR-8 ovarian, 105%; in the assay with OVCAR-5 ovarian, 114%; in the assay with IGROV1 ovarian it was 112%; in the assay with OVCAR-3 ovarian, 116%. Besides, the growth in the assay with HS 578T breast is 115%; in the assay with NCI/ADR-RES ovarian, 109%.

`COc1ccc(C(=O)COc2ccc(NC(=O)Nc3ccccc3)cc2)cc1`: the growth in the assay on 786-0 renal is 94%; in the assay with MALME-3M melanoma, 85.3%; with MDA-MB-231 breast, 94.1%; in the assay with SF-268 CNS it was 91.6%; with SF-295 CNS it was 90.5%; in the assay with UACC-257 melanoma, 93.8%. Also, the growth is 80% in the assay with UACC-62 melanoma; 80.8% with SK-MEL-2 melanoma; 82.7% with EKVX NSCLC; 91.1% in the assay on SN12C renal; 80% with UO-31 renal; 101% with TK-10 renal. Also, the growth with CAKI-1 renal is 72.7%; in the assay on A498 renal it was 104%; in the assay on OVCAR-8 ovarian, 87.2%; with OVCAR-5 ovarian, 98.7%; in the assay on IGROV1 ovarian it was 94.8%; in the assay with OVCAR-3 ovarian it was 104%. Further, the figures for the growth in the assay with HS 578T breast and with NCI/ADR-RES ovarian were 97.3% and 86.4%, respectively.

As to `COc1ccc(Cn2cc(C#N)c(N)c2C(C)=O)c(OC)c1`, the growth with 786-0 renal is 102%; in the assay with MALME-3M melanoma, 108%; with MDA-MB-231 breast, 101%; in the assay with SF-268 CNS, 103%; in the assay on SF-295 CNS, 109%; in the assay on UACC-257 melanoma it was 109%. Also, the growth is 98.1% with UACC-62 melanoma; 126% with SK-MEL-2 melanoma; 98.6% with EKVX NSCLC; 96.4% with SN12C renal; 96.4% with UO-31 renal; 113% in the assay on TK-10 renal. Besides, the growth was 102% with CAKI-1 renal; 97.8% in the assay with A498 renal; 104% in the assay with OVCAR-8 ovarian; 112% in the assay on OVCAR-5 ovarian; 112% in the assay with IGROV1 ovarian; 105% in the assay on OVCAR-3 ovarian. Also, the growth in the assay with HS 578T breast was 111%; in the assay on NCI/ADR-RES ovarian, 102%.

With `Cn1cc(-c2cc(N)n3nc(-c4cn(C)c5ccccc45)cc3n2)c2cc(F)ccc21`, the growth in the assay with 786-0 renal is -89.4% (active); in the assay on MALME-3M melanoma, -78.5% (active); in the assay on MDA-MB-231 breast, -56% (active); in the assay on SF-268 CNS, -63.1% (active); in the assay on SF-295 CNS it was -72.6% (active); in the assay on UACC-257 melanoma, -86.4% (active). In addition, the growth with UACC-62 melanoma is -67.7% (active); in the assay with SK-MEL-2 melanoma, -92.5% (active); with EKVX NSCLC it was -50.1% (active); in the assay with SN12C renal it was -67% (active); in the assay on UO-31 renal it was -82.4% (active); in the assay with TK-10 renal, -58.6% (active). Besides, the growth with CAKI-1 renal is -80.9% (active); in the assay on A498 renal, -68.9% (active); with OVCAR-8 ovarian, -94.9% (active); in the assay on OVCAR-5 ovarian, -52.6% (active); with IGROV1 ovarian, -41.5% (active); in the assay on OVCAR-3 ovarian, -75% (active). Further, the growth in the assay with HS 578T breast is -24.1% (active); in the assay on NCI/ADR-RES ovarian it was -21.1% (active).

Turning to `Cn1cc(/C=C(/SS/C(=C/c2cn(C)c3cccc(C(=O)O)c23)C(=O)O)C(=O)O)c2c(C(=O)O)cccc21`, the growth in the assay on 786-0 renal is 104%; in the assay on MALME-3M melanoma, 97.9%; with MDA-MB-231 breast, 102%; with SF-268 CNS it was 101%; in the assay on SF-295 CNS, 105%; in the assay with UACC-257 melanoma, 104%. Besides, the growth was 92.3% in the assay on UACC-62 melanoma; 106% in the assay on SK-MEL-2 melanoma; 98.2% in the assay on EKVX NSCLC; 99% in the assay on SN12C renal; 88.1% in the assay with UO-31 renal; 93% with TK-10 renal. The growth was 87.9% in the assay with CAKI-1 renal; 109% in the assay on A498 renal; 103% with OVCAR-8 ovarian; 105% in the assay with OVCAR-5 ovarian; 113% with IGROV1 ovarian; 109% in the assay on OVCAR-3 ovarian. The growth was 108% with HS 578T breast and 93.4% with NCI/ADR-RES ovarian.

Regarding `CC(C)(C)c1cc(/C=C2\S/C(=N/c3ncn[nH]3)NC2=O)cc(C(C)(C)C)c1O`, the growth in the assay on 786-0 renal is 24.5%; in the assay on MALME-3M melanoma, 36.8%; in the assay with MDA-MB-231 breast it was 23.7%; in the assay with SF-268 CNS it was 23.3%; with SF-295 CNS, 14.3%; in the assay with UACC-257 melanoma, 17.5%. The growth with UACC-62 melanoma is 1.85% (active); with SK-MEL-2 melanoma, -7.9% (active); in the assay on EKVX NSCLC, 12.3%; in the assay with SN12C renal it was 12.7%; with UO-31 renal, 15.1%; with TK-10 renal, 24%. The growth is 19.6% in the assay on CAKI-1 renal; 32.8% with A498 renal; 10.8% in the assay with OVCAR-8 ovarian; 32.8% in the assay on OVCAR-5 ovarian; 17.7% in the assay on IGROV1 ovarian; 17.3% in the assay with OVCAR-3 ovarian. For the same compound, the growth with HS 578T breast is 11.8%; in the assay with NCI/ADR-RES ovarian it was 5.61% (active).

On to `COc1ccc2[nH]cc(-c3nc(N)nnc3-c3cn(C)c4ncc(Br)cc34)c2c1`, for which the growth with 786-0 renal is 12.8%; in the assay with MALME-3M melanoma, 28.7%; with MDA-MB-231 breast it was 21%; in the assay on SF-268 CNS, 12.9%; in the assay with SF-295 CNS, 17%; in the assay on UACC-257 melanoma, 39%. Also, the growth in the assay with UACC-62 melanoma is 14.2%; with SK-MEL-2 melanoma it was 36.2%; in the assay on EKVX NSCLC, 35.1%; with SN12C renal it was 17.8%; in the assay with UO-31 renal it was 3.12% (active); in the assay with TK-10 renal, 11%. Moreover, the growth in the assay on CAKI-1 renal is -0.341% (active); in the assay on A498 renal, -21.6% (active); in the assay with OVCAR-8 ovarian it was 1.18% (active); in the assay with OVCAR-5 ovarian, 20.6%; with IGROV1 ovarian, 3.82% (active); with OVCAR-3 ovarian, -0.754% (active). Moreover, the figures for the growth in the assay with HS 578T breast and in the assay with NCI/ADR-RES ovarian were 28.2% and 12.5%, respectively.

Regarding `Cn1cc(-c2nc(N)nnc2-c2c[nH]c3ccccc23)c2cc(Br)cnc21`, the growth with 786-0 renal is 28.4%; with MALME-3M melanoma, 36.7%; in the assay with MDA-MB-231 breast it was 16.3%; in the assay on SF-268 CNS it was 20.3%; in the assay with SF-295 CNS, 15%; in the assay with UACC-257 melanoma it was 46%. Further, the growth with UACC-62 melanoma was 21.1%; in the assay on SK-MEL-2 melanoma it was 24.7%; in the assay with EKVX NSCLC, 29.8%; in the assay with SN12C renal, 17.7%; with UO-31 renal it was 11.8%; with TK-10 renal it was 64.2%. Also, the growth in the assay on CAKI-1 renal was 11.9%; in the assay on A498 renal, 96.3%; in the assay on OVCAR-8 ovarian, 5.76% (active); in the assay on OVCAR-5 ovarian, 21.8%; in the assay with IGROV1 ovarian it was 23.2%; in the assay on OVCAR-3 ovarian, 9.25% (active). The growth in the assay with HS 578T breast was 40.7%; in the assay on NCI/ADR-RES ovarian it was 3.11% (active).
